Results on 20 compounds are retold here after PubChem BioAssay (NCATS).

The target in test [1] is Cellular tumor antigen p53 (Homo sapiens) (UniProt P04637). The test can be described thus: Primary qHTS for small molecule compounds that upregulate eGFP-tagged delta133p53alpha (in N-terminal) cells. (AID 2060322).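 For activation: cells pre-induced with doxycycline then dosed without doxycycline; series mostly up to about 56 µM; 0% = DMSO vehicle and 100% = reference activator.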 Note: nearly all actives have a fitted effect of over 75% in size. Note: potency is the fitted concentration of half-maximal effect. The note with it: NCI-H358 eGFP-delta133p53alpha fluorescence, 24 h; activation: hits give high values. Summed up:
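NCI-H358 cells pre-induced 24 h with 10 ng/ml doxycycline for eGFP-delta133p53alpha, plated dox-free and exposed 24 h at 37C to titrated compounds. Fixed, Hoechst-stained; gated GFP peak intensity by laser scanning cytometry, normalized to DMSO (0%) and 57.5 uM 5-azacytidine (100%).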
(In qHTS, concentration-response curves come from the screen itself.)

Test [2] deals with Aldehyde dehydrogenase, mitochondrial (Homo sapiens) (UniProt P05091). The test can be described thus: qHTS for Inhibitors of the Aldehyde Dehydrogenase Family (ALDH2) Primary screen (AID 2061308).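 Note: plate controls were vehicle for no effect and reference inhibitor for full effect; nearly all actives have a fitted effect of over 55% in size.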
In test [3] the target is Retinaldehyde dehydrogenase 3 (Homo sapiens) (UniProt P47895). Kind of test: qHTS for Inhibitors of the Aldehyde Dehydrogenase Family (ALDH1A3) Primary screen (AID 2061315).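 Note: plate controls were DMSO vehicle for no effect and reference inhibitor for full effect.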

Molecules are shown by their SMILES. “And” between values parts separate entries of the source, which are not always exact repeats. Equal entries are not always repeated. Records with an inconclusive call do not appear. Values without a mark were called inactive. The source made the active and inactive calls. Calls come from the whole dose curve; as a rule, active = well fitted curve in the direction sought with a large enough effect; inconclusive = small, poorly fitted or top-dose-only effect, or another doubt; inactive = no such curve, though single readings can be large; an effect the other way counts as inactive or inconclusive.

Sequence of Cellular tumor antigen p53 (Homo sapiens) (P04637 whole entry, looked up): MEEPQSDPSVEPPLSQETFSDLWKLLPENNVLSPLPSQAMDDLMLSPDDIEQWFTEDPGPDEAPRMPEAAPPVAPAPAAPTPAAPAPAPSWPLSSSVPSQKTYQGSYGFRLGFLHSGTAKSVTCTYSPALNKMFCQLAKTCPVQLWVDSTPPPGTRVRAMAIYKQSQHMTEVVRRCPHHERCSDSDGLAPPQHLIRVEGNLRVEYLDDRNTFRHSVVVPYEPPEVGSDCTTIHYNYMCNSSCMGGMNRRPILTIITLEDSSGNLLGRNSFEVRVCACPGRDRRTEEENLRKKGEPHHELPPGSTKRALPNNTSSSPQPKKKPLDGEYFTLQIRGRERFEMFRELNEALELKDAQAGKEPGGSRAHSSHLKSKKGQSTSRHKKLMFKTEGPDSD

Take `N#CC[C@H](C1CCCC1)n1cc(-c2ncnc3[nH]ccc23)cn1`: in test [1], the activation is 7.18% and -12.3%. Also, the Potency entry in test [2] and in test [3] was “inactive” in each case.
Take `CC(=O)N[C@H]1[C@H](O[C@H]2CC[C@@]3(C)C(CC[C@]4(C)C3CC=C3C5CC(C)(C)CC[C@]5(C(=O)O)[C@H](O)C[C@]34C)C2(C)C)O[C@H](CO[C@@H]2OC[C@H](O)[C@H](O)[C@H]2O[C@@H]2OC[C@@H](O)[C@H](O)[C@H]2O)[C@@H](O)[C@@H]1O` (stereo not given in full): the activation in test [1] is -19.1%. The Potency result in test [2] and in test [3] was “inactive” each time.
For `CCC(NC(=O)CC(NC(=O)C(CO)NC(=O)C(CC)NC(=O)c1ccc[nH]1)c1ccccc1)C(=O)O` (stereo not given), in test [1], the activation is 23.7%. Further, the Potency entry in test [2] and in test [3] was “inactive” in each case.
In the case of `O=C(Cn1c2ccccc2c2nc3n(c(=O)c21)CCS3)N1CCCC1`, the activation in test [1] was 5.67%. The Potency entry in test [2] and in test [3] was “inactive” throughout.
Consider `C=CC(C)(O)CCC1C(C)(O)CCC2C(C)(C)CCCC21C` (stereo not given), for which, in test [1], the activation is 9.82%. The Potency result in test [2] and in test [3] was “inactive” in each case.
Regarding `C[C@H]1C(=O)N2c3ccccc3[C@@]3(O)C[C@@H]4C(=O)N[C@](C)(c5nc6ccccc6c(=O)n54)N1[C@@H]23`, the activation in test [1] was -2.29%. Further, the Potency result in test [2] and in test [3] was “inactive” each time.
For `CC1=C2CC3OC3(C)CCC3OC3(C)CC2OC1=O` (stereo not given), in test [1], the activation was 9.82%. For the same compound, the Potency result in test [2] and in test [3] was “inactive” in each case.
Consider `C[C@@H]1N[C@H]2N(C1=O)c1ccccc1[C@@]2(O)C[C@@H]1C(=O)N[C@@H](C)c2nc3ccccc3c(=O)n21`, for which the activation in test [1] is -22.9%. Besides, the Potency result in test [2] and in test [3] was “inactive” each time.
In the case of `CC(C)C[C@H](CC(=O)NO)C(=O)N[C@@H](Cc1ccc2ccccc2c1)C(=O)N[C@@H](C)C(=O)NCCN`, the activation in test [1] is -11.7%. Further, the Potency entry in test [2] and in test [3] was “inactive” throughout.
As to `CC(C)(O[C@@H]1O[C@H](CO)[C@@H](O)[C@H](O)[C@H]1O)C(OC(=O)/C=C\c1ccc(O)cc1)C(=O)OCc1ccc(O[C@@H]2O[C@H](CO)[C@@H](O)[C@H](O)[C@H]2O)cc1` (stereo not given in full), the activation in test [1] was -8.4%. Moreover, the Potency entry in test [2] and in test [3] was “inactive” throughout.
As for `CC1OC(OC2C(O)C(C(=O)O)OC(OC3CCC4(C)C(CCC5(C)C4C=CC4=C6CC(C)(C)CC(O)C6(C)CCC45C)C3(C)C)C2OC2OCC(O)C(O)C2O)C(O)C(O)C1O` (stereo not given), in test [1], the activation is -19.1%. Further, the Potency entry in test [2] and in test [3] was “inactive” throughout.
As to `CC1=COC(OC2OC(CO)C(O)C(O)C2O)C2C(CO)CC(OC(=O)/C=C/c3ccc(O)cc3)C12` (stereo not given), in test [1], the activation was -9.16%. The Potency result in test [2] and in test [3] was “inactive” in each case.
Turning to `CC1(C)CC[C@]2(C(=O)O)CC[C@]3(C)C(=CCC4[C@@]5(C)CC[C@H](O)C(C)(C)C5CC[C@]43C)C2C1` (stereo not given in full), the activation in test [1] was -0.763%. Also, the Potency entry in test [2] and in test [3] was “inactive” each time.
For `C=C(C)[C@@H]1CC[C@]2(C(=O)O)CC[C@]3(C(=O)O)[C@H](CCC4[C@@]5(C)CCC(=O)C(C)(C)C5CC[C@]43C)C12` (stereo not given in full), in test [1], the activation is 33.9%. Besides, the Potency entry in test [2] and in test [3] was “inactive” each time.
`COC(=O)C1=COC(O[C@@H]2O[C@H](CO)[C@@H](O)[C@H](O)[C@H]2O)[C@@H]2[C@@](C)(O)[C@@H](OC(=O)/C=C/c3ccccc3)C[C@]12O` (stereo not given in full): in test [1], the activation was 15.2%. The Potency entry in test [2] and in test [3] was “inactive” throughout.
Regarding `COc1ccc(CN2C(=O)C(=O)c3cc(S(=O)(=O)N4CCC[C@H]4COc4cccnc4)ccc32)cc1`, the activation in test [1] was 19.7%. Also, the Potency entry in test [2] and in test [3] was “inactive” throughout.
Take `CCCCCOC(=O)Nc1nc(=O)n(C2O[C@H](C)[C@@H](O)[C@H]2O)cc1F` (stereo not given in full): the activation in test [1] is -11.7%. Besides, the Potency entry in test [2] and in test [3] was “inactive” in each case.
On to `C=CC(=O)Nc1cc(-n2c(=O)ccc3cnc4ccc(-c5ccc(NS(C)(=O)=O)cc5)cc4c32)ccc1C`, for which, in test [1], the Potency is 10.7 µM (active). Moreover, the Potency result in test [2] and in test [3] was “inactive” throughout.
Turning to `C[C@@H]1O[C@@H](O[C@H]2[C@H](OC(=O)[C@]34CCC(C)(C)C[C@H]3C3=CCC5[C@@]6(C)C[C@@H](O)[C@@H](O[C@@H]7O[C@H](CO)[C@@H](O)[C@H](O)[C@H]7O)[C@@](C)(CO)C6[C@H](O)C[C@@]5(C)[C@]3(C)CC4)OC[C@H](O)[C@@H]2O)[C@H](O)[C@H](O[C@@H]2OC[C@](O)(CO)[C@H]2O)[C@H]1O[C@@H]1OC[C@@H](O)[C@H](O[C@H]2O[C@H](C)[C@@H](O)[C@H](O)[C@@H]2O)[C@H]1O` (stereo not given in full), the activation in test [1] is 6.25%. The activity change, negative = inhibition was 9.79% [at 11.2 µM] in test [2] and 2.17% [at 11.2 µM] in test [3].
As for `C[C@]1(OC(=O)/C=C/c2ccc(O)cc2)C[C@@H](O)[C@]2(O)C=CO[C@@H](O[C@@H]3O[C@H](CO)[C@@H](O)[C@H](O)[C@H]3O)C12` (stereo not given in full), the activation in test [1] is 3.57%. Further, the Potency entry in test [2] and in test [3] was “inactive” throughout.
